In ChEMBL document CHEMBL4296182, “CO-ADD screening of NIH NCI Diversity Set V”:
Entries with a potency or affinity are not part of this list.

Tested on: Cryptococcus neoformans
Details: Concentration 20 uM; ASSAY_TEST Inhibition of Fungal Growth; detection method Resazurin; Absorption (OD600-OD570); plate type 384well; NBS; CORNING #3640

Row | Compound | Inhibition [%]
1 | COc1cc(/N=N/c2ccccc2C(=O)O)ccc1O | 3.74
2 | Cc1ccc(/N=N/c2c(O)c3ccccc3[nH]c2=O)c(S(=O)(=O)N(C)C)c1 | -5.24
3 | C=C1S/C(=N\c2c(C)cccc2Cl)N(C(=O)c2sc3ccccc3c2Cl)C12CCCCC2 | 0.57
4 | NC(=N\c1ccc(N)cc1)/C(N)=N/c1ccc(N)cc1 | -12.28
5 | CCOC(=O)c1[nH]c(CO)c(C(=O)OCC)c1C | -4.6
6 | CCC12CCCN3CCc4c(n(c5ccccc45)C(O)(C(=O)OC)C1)C32 (stereo not drawn) | 5.96
7 | CC(C)C(=O)Nc1cccnc1 | 8.85
8 | O=C(c1ccccc1)c1ccc(Sc2ccc([N+](=O)[O-])cc2)cc1 | -2.51
9 | COc1ccccc1/C=C(\C#N)C(=O)O | -7.1
10 | COc1ccc2c(n1)Sc1nc3ccccc3nc1N2 | -8.75
11 | CCOC(=O)Nc1csnn1 | -5.84
12 | CC1(C)CC2(C)OC2C2(C1)N=N/C(=N/c1ccccc1)O2 (stereo not drawn) | -10.74
13 | CC1=CC(=O)CC(C)(C)C1(O)/C=C/C(C)=C/C(=O)O (stereo not drawn) | -3.67
14 | CCN(CC)CCN1C(=O)c2cccc3cc(N)cc(c23)C1=O | -5.58
15 | CCCn1cnc2c(S)nc(N)nc21 | -9.79
16 | CN(C)S(=O)(=O)c1ccccc1N=C=S | -9.71
17 | O=c1ccn2c(n1)SC(c1ccccc1)C2 (stereo not drawn) | -10.89
18 | COc1cccc2nc3cc(C)c(C)cc3nc12 | -8.3
19 | COC(=O)Cc1[nH]c(Cl)nc1C(N)=O | 7.24

Row | Compound | Inhibition [%]
20 | COc1cc(/C=N/N=c2\[nH]c3c(=O)n(C)c(=O)n(C)c3[nH]2)ccc1O | 33.61
21 | CCCCSc1[nH]cnc2nncc1-2 | -16.47
22 | Nc1ccc(/C=C/c2ccc3ncccc3c2)cc1 | -10.25
23 | Cc1cc2c3ccccc3ncn2n1 | -5.91
24 | CCOC(=O)c1cnc(SCC)nc1O | -8.17
25 | Cc1cccc2cc3cccc(C)c3nc12 | -5.61
26 | COC(=O)C1(C(=O)OC)C2C(=O)C3C(C21)C3(C(=O)OC(C)(C)C)C(=O)OC(C)(C)C (stereo not drawn) | -1.86
27 | Nc1c(Cl)ncnc1NCCO | -0.36
28 | O=C(Nc1cccc(Cl)c1)Nn1cnnc1 | -3.41
29 | Cc1ccc(S(=O)(=O)N(C)C)cc1[N+](=O)[O-] | -3.84
30 | COc1ccc2[nH]c(-c3ccccc3)cc2c1 | -9.39
31 | S=C1SCN(CCc2ccccc2)CN1CCc1ccccc1 | -3.46
32 | CSc1c(N(C)C)c(=O)c1=S | -16.36
33 | C#CC(C)OCC1CNC(=S)O1 (stereo not drawn) | 15.9
34 | CCC(C)NC(=O)c1cccc(C)c1 (stereo not drawn) | -7.62
35 | [O-][n+]1ccc(CC(O)(C(F)(F)F)C(F)(F)F)cc1 | -2.34
36 | N#Cc1cnn(-c2cccc(Cl)c2)c1-n1cccc1 | -16.73
37 | O=C(O)c1cc2cc(OCc3ccccc3)ccc2[nH]1 | -8.34
38 | c1ccc2c(c1)nnn2-c1ccncc1 | -7.26
